The list is not random: actives were taken first. Their share in the collection is about 4.1%.
DAX1 inh-1: DAX1 (NR0B1) inhibition, primary screen. HEK293T StAR-luciferase reporter, SF-1/DAX-1 repression relief. inhibition, % at 6.8 µM. actives 1.1% (n = 370,000);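 active = inhibition above the mean over all tested compounds plus 3 SD, cut at about 3.6% in these data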;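 note: 0% = DAX-1 cells with DMSO and 100% = cells lacking DAX-1 with DMSO; higher inhibition means more luminescence from relief of DAX-1 repression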
DAX1 inh-2: inhibits human nuclear receptor DAX1. P51843. HEK293 Gal4-DAX1 luciferase reporter, luminescence. inhibition, % at 6.75 µM. actives 0.99% (n = 340,000). AID 504766;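 active = inhibition above the mean over all tested compounds plus 3 SD, cut at about 4.2% in these data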;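 note: 0% = DAX1-transfected cells with DMSO and 100% = empty-vector control cells with DMSO; inhibition shows as a rise in luminescence from relieved DAX1 repression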
Target sequence (P51843 207-470 limits assumed): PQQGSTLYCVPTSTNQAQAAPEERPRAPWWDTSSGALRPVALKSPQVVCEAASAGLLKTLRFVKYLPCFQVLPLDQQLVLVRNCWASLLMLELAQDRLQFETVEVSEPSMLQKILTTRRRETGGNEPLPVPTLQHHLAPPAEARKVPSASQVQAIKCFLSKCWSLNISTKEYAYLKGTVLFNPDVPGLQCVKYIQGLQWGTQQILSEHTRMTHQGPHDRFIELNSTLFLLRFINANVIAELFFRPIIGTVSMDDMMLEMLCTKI
hgDAF12 agonist: agonists of H. glycines DAF-12 nuclear receptor; HEK293 GAL4-hgDAF12 UAS-luciferase reporter, agonist luminescence; normalized to butyrate control; activation, % at 6.8 µM; actives 1.8% (n = 370,000); AID 687014;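 active = activation above a cutoff set at the mean of all screened compounds plus 3 SD, cut at about 10% in these data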;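 note: 0% = DMSO wells and 100% = sodium butyrate wells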
hcDAF12 agonist: H. contortus DAF-12 activation, primary screen. HEK293 hcDAF-12 lit1-tk-luc reporter, luminescence; 0% DMSO, 100% Δ7-dafachronic acid. activation, % at 6.8 µM. actives 1.4% (n = 370,000);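 active = activation above the mean of all tested compounds plus 3 SD, cut at about 5.5% in these data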;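 note: 100% = response to 3 µM Δ7-dafachronic acid high control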
ssDAF12 agonist: activates DAF-12 receptor from parasite S. stercoralis; HEK293 ssDAF-12/GRIP1 lit1-tk-luc reporter, luminescence; % of 3 µM dafachronic acid response; activation, % at 6.8 µM; actives 1% (n = 370,000);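 active = activation above the mean over all tested compounds plus 3 SD, cut at about 0.9% in these data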;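 note: 0% = DMSO-only wells and 100% = 3 µM delta7-dafachronic acid wells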
LXRb hcDAF ctr: activates human LXR-beta, counter-screen for hcDAF-12 agonists; shares compounds with hcDAF12 agonist; HEK293 Gal4-LXR tk-luc reporter, luminescence, 24 h; normalized: DMSO 0%, positive control 100%; activation, % at 6.8 µM; 3,400 tested, under 10 active;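 active = mean percent activation of the reporter above a cutoff set as the average over tested compounds plus their standard deviation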
hcDAF12 conf: hcDAF-12 agonism, confirmation assay | actives 61% (n = 3,400) | activation, % at 6.8 µM | shares compounds with hcDAF12 agonist | HEK293 hcDAF-12 lit1-tk-luc reporter, luminescence; % of Δ7-dafachronic acid response;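 active = mean activation across triplicate tests above the threshold derived from the earlier primary screen, cut at about 5.5% in these data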;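 note: 0% = DMSO only wells and 100% = 3 µM Δ7-dafachronic acid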
Numbers without * were called inactive; . = no result given.

SMILES	DAX1 inh-1	DAX1 inh-2	hgDAF12 agonist	hcDAF12 agonist	ssDAF12 agonist	LXRb hcDAF ctr	hcDAF12 conf
O=C(CCn1nnc2ccccc21)N1CCN(c2ccccc2F)CC1	1.9	.	11.1*	8.8*	0.0	0.4	5.1
C=CCc1cc(/C=N/n2cnnc2)cc(OCC)c1O	0.5	1.1	0.6	-0.4	-0.9	.	.
Cc1cccc(C(=O)O/N=C(\N)c2ccccn2)c1	-0.3	-3.0	-4.2	-0.8	-1.1	.	.
Cc1cc(NC(=O)c2ccc(S(=O)(=O)N(C)C)cc2)no1	-0.3	0.2	2.6	1.7	-1.5	.	.
Cc1ccc(C(N)=Nc2ccccc2)cc1	1.0	1.8	-0.8	-0.1	-1.2	.	.
CSc1ccc(CNC(=O)Cc2ccc(NC(=O)C3=C(C)OCCS3)cc2)cc1	-1.9	-0.5	7.7	7.1*	0.2	0.9	6.5*
O=C(c1cc(-c2ccccc2)on1)N1CCN(c2ccccc2)CC1	0.2	0.8	-0.1	-1.1	-0.7	.	.
O=[N+]([O-])c1cccnc1N1CCCCC1	-0.3	0.3	-0.1	-0.9	-0.9	.	.
CN(Cc1ccccc1)C(=O)OCc1cn(Cc2cc(F)cc(F)c2)nn1	-1.8	.	-1.0	1.7	-0.9	.	.
CCCCn1cnc2c(sc3nc4c(cc32)CSC(C)(C)C4)c1=O	1.2	3.2	12.8*	7.0*	-0.5	1.2	5.6*
Nc1nn(-c2ccccc2)c(N)c1N=Nc1ccccc1F	2.8	-1.9	17.7*	10.4*	2.1*	1.9	8.8*
CCN(CC)c1ccc(/C=N/N2C(=O)c3ccccc3C2=O)cc1	-0.7	-0.6	-0.3	-0.6	-1.2	.	.
O=C(Nc1ccccc1)c1cn(CCBr)cn1	1.8	3.1	8.9	6.8*	1.3*	1.2	5.4
Cc1ccc(NC(=O)c2nsc(Cl)c2Cl)cc1	2.5	5.8*	11.3*	12.7*	2.1*	2.0	13.8*
CC(=O)Oc1ccc(Cn2cnc3cc4ccccc4cc32)cc1	-0.4	0.2	-1.2	-0.4	-0.5	.	.
CCc1nc2c(OCc3ccccc3C(=O)OC)cccn2c1N(C)C(=O)c1cccc(OC)c1	-0.7	.	-2.2	-1.2	-1.3	.	.
Cn1c(SCC(=O)Nc2cccc(F)c2)nc2c([nH]c3ccccc32)c1=O	-0.3	0.0	3.3	6.7*	0.2	-0.2	4.5
CCOc1ncccc1-c1nc(-c2cccs2)no1	-0.1	1.7	4.1	9.8*	0.4	0.3	9.2*
Cc1ccc(S(=O)(=O)N/N=C\C=C\c2ccccc2)cc1	1.0	-0.2	2.6	6.7*	-0.9	-0.2	-0.1
Nc1cc(N)cc(-c2nc3ccccc3[nH]2)c1	0.8	-0.1	1.6	8.9*	-0.5	0.0	4.1
O=C(Cn1nc(C(=O)O)c2ccccc2c1=O)c1c[nH]c2ccccc12	0.2	-0.6	2.6	7.3*	0.5	-0.2	4.1
O=c1cc(N2CCN(c3ccccc3Cl)CC2)[nH]c(=O)n1Cc1ccc(F)cc1	0.2	3.3	-0.7	3.3	-1.0	.	.
CCCCc1ccc(NC(=O)CC(C)(C)C)cc1	1.6	-1.3	12.7*	7.0*	-0.4	0.1	4.0
Cc1nnc(NC(=O)c2cccc(F)c2)s1	0.4	0.8	1.3	-1.6	-1.3	.	.
Cc1ccc(NC(=O)COC(=O)/C=C/c2cccc(Cl)c2)cc1S(=O)(=O)N1CCOCC1	0.2	0.5	0.4	8.7*	-0.1	-0.3	-0.1
SMILES	DAX1 inh-1	DAX1 inh-2	hgDAF12 agonist	hcDAF12 agonist	ssDAF12 agonist	LXRb hcDAF ctr	hcDAF12 conf
CN(C)c1ccc(N=Nc2ccccc2Br)cc1	3.0	0.2	12.0*	20.1*	1.6*	1.7	18.9*
O=C(OCc1nc2ccccc2s1)C1CCN(C2=NS(=O)(=O)c3ccccc32)CC1	1.6	2.0	5.2	9.7*	1.4*	0.6	9.6*
COc1ccc(N=Nc2ccc3ccccc3c2)c(O)c1	1.2	3.8	4.6	8.1*	0.4	1.9	12.4*
CCc1noc(C)c1C(=O)Nc1nc2c(F)cc(F)cc2s1	0.1	0.3	2.2	10.6*	0.0	0.2	3.8
O=C1CC(/C=C/c2ccccc2)=Nc2ccccc2N1	0.7	1.1	2.6	-0.6	-1.1	.	.
COc1ccc(CCNC(=O)C2CC(c3ccccc3[N+](=O)[O-])=NO2)cc1 (centres undefined)	0.7	3.7	8.0	7.6*	1.3*	0.6	6.6*
COc1cccc(-c2ncn(CCc3ccccc3OC)c2CC(C)C)c1	-2.2	.	-4.5	-3.6	-1.6	.	.
CCN(CC)S(=O)(=O)c1cccc(C(=O)NC2=NCCS2)c1	0.1	1.0	-1.6	-2.2	-0.3	.	.
Cc1nc2cc(NC(=O)CCS(=O)(=O)c3ccccc3)ccc2s1	4.0*	3.7	11.5*	7.8*	-0.3	0.8	3.5
Cc1c(CC(=O)N[C@H](C(=O)O)C(C)C)c(=O)oc2cc3c(cc12)CCC(C)(C)O3	1.6	0.1	7.5	6.9*	-0.2	0.9	6.6*
Cc1ccc(-c2c(NC(=O)C3CC3)nc3ncccn23)cc1	1.1	.	2.6	-0.5	-1.6	.	.
CCCC[C@H]1C2CC(OC(=O)Nc3ccc(C(F)(F)F)cc3)C(C2)[C@H]2CCCCN21 (some centres undefined)	-0.2	.	2.8	-2.3	-1.3	.	.
O=C(O)C1CC=CCC1C(=O)Nc1ccccc1C(=O)N1CCN(c2ccc(Cl)cc2)CC1 (centres undefined)	0.8	.	-2.4	-0.6	0.1	.	.
O=C(c1cccc(Cl)c1)N1CCN(c2ccnc3cc(Cl)ccc23)CC1	.	.	-0.1	-4.4	-2.8	.	.
CC/C(=N\NC(=O)C1CCCC1)c1cccc(Br)c1	1.7	2.1	7.1	6.8*	1.8*	0.0	3.4
Cc1ccc(NC(=O)Nc2ccccc2)cc1[N+](=O)[O-]	1.1	0.8	5.0	7.5*	-1.5	0.2	1.8
Cc1ccc(/C(O)=C2\C(=O)C(=O)N(Cc3cccnc3)C2c2ccccc2[N+](=O)[O-])cc1 (centres undefined)	2.2	0.3	13.2*	9.7*	1.7*	0.0	6.8*
Cc1ccc(-c2cc3nc(C)cc(NCc4ccco4)n3n2)cc1	3.0	1.7	9.0	8.5*	2.4*	0.9	6.2*
CCCCN(C(=O)c1cccc(S(=O)(=O)N2CCOCC2)c1)c1c(N)n(CCC)c(=O)[nH]c1=O	0.3	2.7	2.3	8.2*	-1.1	-0.3	1.6
c1ccc(NC2=Nc3ccccc3CS2)cc1	1.4	1.5	13.2*	7.2*	-0.4	1.0	7.5*
CCCC(=O)Nc1ccc(C(=O)COC(=O)C2CC2C)cc1 (centres undefined)	3.3	0.4	4.2	2.2	0.1	.	.
